Laboratory results from PubChem BioAssay (NCATS).
Records with an inconclusive call do not appear. A call without a number means that no potency is given here. Unmarked numbers belong to inactive results. Activity calls are given as the source filed them. The call rests on the fitted dose curve; in most records, active means well fitted cell-killing curve with a large enough effect; inconclusive means small, poorly fitted or top-dose-only effect, or effect the other way; inactive means no such curve, though single readings can be large or run the other way.

Assays:
[1] = Viability qHTS for spleen associated tyrosine kinase inhibitor (SYKi) naive MV4-11 cells (AID 1963823); further: nearly all actives have a fitted effect of over 40% in size
Procedure, shortened: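 Viability of MV4-11 AML cells lacking prior SYK inhibitor exposure is scored by CellTiter-Glo luminescence following 72 hr compound incubation at 37 C, 5% CO2, seeded at 500 cells per well.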

[2] = Viability qHTS for spleen associated tyrosine kinase inhibitor (SYKi) drug resistant MV4-11 cells (AID 1963824); further: nearly all actives have a fitted effect of over 35% in size
Procedure, shortened: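 SYK inhibitor-resistant MV4-11 AML cells, 500 per well, added to predispensed compounds and incubated 72 hr at 37 C, 5% CO2. Viability measured by CellTiter-Glo luminescence after 10 min at room temperature.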
Potency means the concentration at half of the fitted maximal effect.

| Structure (SMILES) | Potency [1] | Potency [2] | viability (% of control) [1] | viability, % of control [2] |
| --- | --- | --- | --- | --- |
| C[C@@H]1O[C@@H](O[C@H]2[C@@H]3C=CO[C@@H](O[C@@H]4O[C@H](CO)[C@@H](O)[C@H](O)[C@H]4O)[C@@H]3[C@@]3(CO)O[C@@H]23)[C@H](O)[C@H](OC(=O)/C=C/c2ccc(O)cc2)[C@H]1OC(=O)/C=C/c1ccc(O)cc1 | inactive | inactive | – | – |
| C=C1C(=O)OC[C@H]2C(C(=O)O)=CC3CC(C)(C)C[C@@]132 (some centres undefined) | inactive | 14.6 µM (active) | – | – |
| COC(=O)[C@]1(C)CCC[C@@]2(C)[C@@H]3CC[C@@H]4C[C@@]3(CC[C@@H]21)C[C@H]4C(=O)O | inactive | inactive | – | – |
| C[C@@H]1C(=O)O[C@H]2CC34[C@H]5C[C@@H](C(C)(C)C)C36[C@@H](OC(=O)[C@@H]6O)OC4(C(=O)O5)[C@]21O (some centres undefined) | inactive | inactive | – | – |
| CCOC(=O)C(CCc1ccccc1)NC(C)C(=O)N1C(=O)N(C)CC1C(=O)O (centres undefined) | inactive | inactive | – | – |
| COc1ccc(C(=O)O[C@H]2C=COC=C3C=C4C(=O)N(C)C(=S)C(=O)N4[C@@H]32)cc1Oc1cc(C=O)ccc1O | 2.82 µM (active) | 2.24 µM (active) | – | – |
| CN[C@H]1CN(c2ccc3c(=O)c(C(=O)O)cn(-c4nccs4)c3n2)C[C@@H]1OC | 0.605 µM (active) | 0.428 µM (active) | – | – |
| CC(C)c1cc(C(=O)N2CC[C@H](NC(=O)C3CC3)C2)n[nH]1 | inactive | inactive | – | – |
| CC1OC(O[C@@H]2[C@@H](O)[C@H](OC(=O)[C@]34CCC(C)(C)C[C@H]3C3=CCC5[C@@]6(C)CC[C@H](O[C@@H]7O[C@H](C(=O)O)[C@@H](O)[C@H](O[C@@H]8OC[C@@H](O)[C@H](O)[C@H]8O)[C@H]7O[C@@H]7O[C@H](CO)[C@H](O)[C@H](O)[C@H]7O)[C@@](C)(C=O)C6CC[C@@]5(C)[C@]3(C)C[C@H]4O)O[C@H](C)[C@@H]2OC2OC(C)C(OC3OCC(O)C(O)C3O)C(O)C2O)C(O)C(O)C1O (some centres undefined) | – | – | 94.8% [at 9.25 µM] | 106% [at 9.25 µM] |
| CCN(CC)C(=O)c1ccc(Nc2nc(OCC3CCCCC3)c3[nH]cnc3n2)cc1 | 1.03 µM (active) | 1.46 µM (active) | – | – |
| CC1COC2(OC3CC4C5CC(O[C@@H]6O[C@H](C)[C@@H](O[C@@H]7O[C@@H](C)[C@H](O)[C@@H](O)[C@H]7O)[C@H](O)[C@H]6O)C6CC(O)CCC6(C)C5CCC4(C)C3C2C)C(O)C1 (some centres undefined) | inactive | inactive | – | – |
| CC(=O)OC[C@]12[C@H](OC(C)=O)C(=O)[C@@H]3[C@@H](OC(C)=O)[C@@]14O[C@@]3(C)COC(=O)c1cccnc1[C@@H](C)[C@H](C)C(=O)O[C@@H]([C@H](O)[C@@H]2OC(C)=O)[C@]4(C)O | inactive | inactive | – | – |
| C=C1[C@H]2CC[C@]3(O)[C@@](CC[C@@H]4[C@](C)(C(=O)O)CCC[C@]43C)(C2)[C@H]1OC(=O)/C(C)=C\C | inactive | inactive | – | – |
| CC(=O)OC/C(=C/C(=O)O)CC[C@@H]1C(C)=CC(=O)[C@@H]2C(C)(C)CCC[C@@]12C | inactive | inactive | – | – |
| CNc1ncc2cc(-c3cc(NC(=O)NCCC(C)(C)C)c(F)cc3C)c(C)nc2n1 | 0.103 µM (active) | 0.164 µM (active) | – | – |
| CC1=CC(=O)C(=C(C)C)CC2C(C)(O)CCC12O (centres undefined) | inactive | inactive | – | – |
| C=C(C)C(=O)O[C@H]1[C@H]2C(=C)C(=O)O[C@@H]2C[C@@H](C)/C=C\C(=O)[C@](C)(O)[C@@H]1OC(C)=O | inactive | inactive | – | – |
| CC1=COC(OC2OC(CO)C(O)C(O)C2O)C2C(CO)CC(OC(=O)/C=C/c3ccc(O)cc3)C12 (centres undefined) | inactive | inactive | – | – |
| CC(C)(OC1OC(CO)C(O)C(O)C1O)C1CCC(O)(CO)C2CC(O)C(C)(O)C2C1 (centres undefined) | inactive | inactive | – | – |

| Structure (SMILES) | Potency [1] | Potency [2] | viability (% of control) [1] | viability, % of control [2] |
| --- | --- | --- | --- | --- |
| Cc1c(C(=O)NCCCO)cnn1-c1nc(-c2cccc(C(F)(F)F)c2)cs1 | 14.6 µM (active) | 14.6 µM (active) | – | – |
| COc1c2c(c(C)c3c1C(=O)OC3)OC1(C)CC(O)C34OC(OC)(CCC3(C)C1C2)OC4(C)CO (centres undefined) | inactive | inactive | – | – |
| C[C@@H]1CC[C@]2(C(=O)O[C@@H]3O[C@H](CO)[C@@H](O)[C@H](O)[C@H]3O)CC[C@]3(C)C(=CCC4[C@@]5(C)C[C@@H](O)[C@H](O)C(C)(C)C5CC[C@]43C)C2[C@]1(C)O (some centres undefined) | inactive | inactive | – | – |
| C=C(C)C(=O)O[C@H]1C[C@@](C)(OC(C)=O)[C@@]2(O)CC[C@@](C)(O)[C@H](OC(C)=O)[C@@]23OC(=O)C(COC)=C13 | 8.93 µM (active) | 11.2 µM (active) | – | – |
| CN(C)c1cc2c(Nc3ccc4c(cnn4Cc4ccccc4)c3)ncnc2cn1 | 8.2 µM (active) | 9.2 µM (active) | – | – |
| CC1(C)C2CCC1(C)C(OC(=O)C(O)(CC(=O)O)CC(=O)O)C2 (centres undefined) | inactive | inactive | – | – |
| COc1ccc(N(C(=O)Nc2c(C)cccc2C)c2cc(Nc3ccc(N4CCN(C)CC4)cc3)ncn2)c(OC)c1 | 2.31 µM (active) | 3.66 µM (active) | – | – |
| CC1=C(COC2OC(CO)C(O)C(O)C2O)C(C(CO)C(=O)O)CC1 (centres undefined) | inactive | inactive | – | – |
| C/C=C1/[C@H](O[C@@H]2O[C@H](CO)[C@@H](O)[C@H](O)[C@H]2O)OC=C(C(=O)OC)[C@H]1CC(=O)O[C@@H]1O[C@H](CO)[C@@H](O)[C@H](O)[C@H]1O | inactive | inactive | – | – |
| CC1(C)CCC[C@]2(C)[C@H]3CC(=O)O[C@]3(C)CC[C@@H]12 | inactive | inactive | – | – |
| C=C1CC2C3(C)C(O)CC(=O)C(C)(C)C3C(OC(C)=O)C(OC(C)=O)C2(C)C2C(=O)OC(C)(C(=O)OC)C(=O)C12C (centres undefined) | inactive | inactive | – | – |
| C=C(CCO[C@@H]1O[C@H](CO)[C@@H](O)[C@H](O)[C@H]1O)C(=O)O | inactive | inactive | – | – |
| CC(C)(O)c1ccc2c(c1)C(O)CC1C(C)(C(=O)O)CCCC21C (centres undefined) | inactive | inactive | – | – |
| C=C(C)C1CCC2(C(=O)O[C@@H]3O[C@H](CO[C@@H]4O[C@H](CO)[C@@H](O)[C@H](O)[C@H]4O)[C@@H](O)[C@H](O[C@@H]4O[C@@H](C)[C@H](O)[C@@H](O)[C@H]4O)[C@H]3O)CCC3(C(=O)O)C(CCC4C5(C)CCC(O)C(C)(C)C5CCC43C)C12 (some centres undefined) | – | – | 84.2% [at 9.25 µM] | 114% [at 9.25 µM] |
| CSc1ccc2c(c1)C(N1CCN(C)CC1)Cc1ccccc1S2 (centres undefined) | 11.9 µM (active) | 26.6 µM (active) | – | – |
| COc1ccc(Cl)cc1[C@@]1(F)C(=O)Nc2cc(C(F)(F)F)ccc21 | 9.2 µM (active) | 6.51 µM (active) | – | – |
| C=C(CCO)C(=O)OCC1OCC(OC(=O)C(=C)CCO[C@@H]2O[C@H](CO)[C@@H](O)[C@H](O)[C@H]2O)C(O)C1O (some centres undefined) | inactive | inactive | – | – |
| C=C1C(O)CC2C(C(=O)O)=COC(O[C@@H]3O[C@H](COC(=O)c4ccc(O)cc4)[C@@H](O)[C@H](O)[C@H]3O)C12 (some centres undefined) | inactive | inactive | – | – |
